Screening data: PubChem BioAssay, National Center for Advancing Translational Sciences (NCATS)
In the library only some 12% were active in any assay of this set; here they are far more common.
Cycloheximide cs: counter-screen for Shiga toxin inhibitors: cycloheximide protein synthesis inhibition; cell reporter, cycloheximide protein synthesis inhibition counterscreen; max response, %; actives 12% (n = 300,000); AID 2314; in the data active means max response mostly above about 13%, no sharp cut-off; inactive means mostly below about 14%; further: read at 38.3 µM for the half of the compounds with a filed dose; 0% is about no effect
FMDV antiviral: antivirals against foot and mouth disease virus; Potency, µM (doses to about 57.9 µM), for inactives: at the top dose activity change, negative = inhibition, usual class: inhibitors; actives 1.2% (n = 410,000); AID 1159524; FMDV antiviral cell-based qHTS; calls by dose curve; tested in HEK293T cells; further: read-out not given here; potency means the concentration at half of the fitted maximal effect; on the % scale 0 is the no-effect control and ±100 the full control effect; nearly all actives have a fitted effect of over 45% in size
Sm TGR block: S. mansoni TGR enzyme inhibition | Potency, µM (doses to about 114 µM), for the others: at the top dose activity change, negative = inhibition, hits mostly inhibitors | purified TGR, DTNB reduction, TNB absorbance 405 nm | actives 3% (n = 360,000); active means well fitted inhibition curve with a large enough effect; inconclusive means small, poorly fitted or top-dose-only effect; inactive means no such curve, though single readings can be large or run the other way; further: potency means the concentration at half of the fitted maximal effect; on the % scale 0 is the no-effect control and ±100 the full control effect; nearly all actives have a fitted effect of over 60% in size
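Kinetic colorimetric format: TGR-catalysed, NADPH-driven DTNB reduction monitored via TNB absorbance. Enzyme dispensed at 20 nM; compound exposure 15 min at room temperature before reaction start.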
Shiga toxin inh: inhibitors of Shiga toxin in Vero cells. inhibition, % at 38.7 µM. actives 9.2% (n = 290,000). Vero cells, Shiga toxin protein synthesis inhibition reporter; in the data active means inhibition mostly above about 28%, no sharp cut-off; inactive means mostly below about 43%; further: 0% is about no effect
Numbers without * were called inactive; ? = inconclusive; nt = no result given; + = active, no number.

SMILES	Cycloheximide cs	FMDV antiviral	Sm TGR block	Shiga toxin inh
CN(C)c1nc(-c2ccc([N+](=O)[O-])cc2)cs1	21*	17%	-36%	78
CC(C)c1ccc(S(=O)(=O)N2CCC(n3c(C(F)(F)F)nc4cccnc43)CC2)cc1	nt	-11%	-3%	nt
O=C(Nc1ccc2c(c1)OCO2)c1ccc(=O)[nH]n1	18*	1%	-3%	52*
Cc1ccc(NC(=O)c2ccc(S(=O)(=O)C(F)F)cc2)c(C)c1	28*	-13%	-5%	+
O=C(CCC1N=C2c3ccccc3N=C(SCc3cccc(F)c3)N2C1=O)NCc1cccs1 (stereo not given)	nt	?	4%	nt
COc1ccc(-c2cc(C(F)F)n3ncc(C(=O)N4CCN(C(=O)c5ccco5)CC4)c3n2)cc1	0	?	28µM*	9
COc1ccc(Nc2ncnc3c2c(-c2ccccc2)cn3-c2ccc(C)c(Cl)c2)cc1OC	nt	2%	9%	nt
Brc1c(CSc2nc3ccccc3s2)nc2ncccn12	23*	7%	-11%	43
O=C(NCc1ccco1)c1ccc(Cl)c(S(=O)(=O)N2CCOCC2)c1	10	19%	-14%	14
Cc1cc(C)c(S(=O)(=O)Nc2ccc(-c3ccc(N4CCC(C)CC4)nn3)cc2)cc1C	nt	56%	-7%	nt
Cc1ccsc1/C=N/NC(=O)c1ccc2nc[nH]c2c1	21*	35%	-1%	32*
COc1ccc(C(=O)NNC(=O)OC(C)(C)C)cc1	1	-1%	0%	-8
Cc1cccc2cc3c(N)c(C(=O)N4CCOCC4)sc3nc12	50*	49%	9%	115*
O=C(NCc1ccco1)C1CC(c2ccccc2C(F)(F)F)=NO1 (stereo not given)	-1	-7%	20µM*	-4
CC(C)Oc1ccc(C(=O)NC2CCS(=O)(=O)C2)cc1 (stereo not given)	6	-12%	11%	15
CCOC(=O)c1ccc(N2C(=O)c3n[nH]c(C)c3C2c2ccccc2)cc1 (stereo not given)	-4	-7%	6%	-15
Cc1ccc(C(=O)N/N=C/C2=Cc3ccccc3OC2C)cc1 (stereo not given)	10	4%	6%	11
Nc1ccc(C(=O)OCc2nc3c(ccc4ccccc43)[nH]2)cc1	25*	9%	-6%	80*
O=C(CCNC(=O)c1ccc([N+](=O)[O-])cc1)NCCC1=CCCCC1	nt	-17%	5%	nt
Cc1c(C(=O)NC2CCN(Cc3ccccc3)C2)oc2ccc(Br)cc12 (stereo not given)	14*	3%	8%	78*
O=C(COc1ccc(Cl)cc1)OCc1cc(=O)n2nc(-c3cccs3)sc2n1	nt	8%	1%	nt
Cc1nnc(OCc2nc3ccccc3n2C)c2ccccc12	33*	-6%	-1%	68*
CCOC(=O)CSc1nc(-c2ccc(C)cc2C)cc(-c2ccccc2)c1C#N	nt	4%	-3%	nt
CCCCc1nc2cc(C(=O)N3CCC(OCCOC)CC3)ccc2o1	28*	14%	-4%	73*
Cc1nn(-c2ccc(N3CCCCC3)nn2)c(C)c1CCC(=O)Nc1cc(F)ccc1F	48*	-11%	-11%	45*
SMILES	Cycloheximide cs	FMDV antiviral	Sm TGR block	Shiga toxin inh
COc1ccc(-c2nc(CSCC(=O)NCc3ccccc3Cl)c(C)o2)cc1OC	nt	?	-3%	nt
Cc1cc(C)n2cc(-c3ccc(Cl)cc3)c(C(=O)O)c2n1	22*	32%	nt	51*
CCOc1ccccc1NC(=O)Nc1ccncc1	5	-5%	20%	14
NS(=O)(=O)c1ccc2nc(NC(=O)CS(=O)(=O)c3ccccc3)sc2c1	-3	3%	-19%	-5
Cc1ccc(C(C)(C)NC(=O)C2CCC(=O)N(C3CCCCCC3)C2)cc1 (stereo not given)	42*	28%	12%	86*
COc1ccc(NC(=S)NNc2ccc(C(=O)O)cc2)cc1	42*	?	-24%	38
COc1ccc(CC(=O)NCc2nc3cccnc3n2Cc2ccc(C)cc2)cc1OC	nt	-9%	1%	nt
N#Cc1cnc2nc(SCc3ccccc3)nn2c1	35*	2%	7%	70*
COc1cc(NC(=O)Cn2c(=O)n(-c3ccccc3)c(=O)c3c4c(sc32)CCCC4)cc(OC)c1	nt	-25%	2%	nt
C/C(Cn1nnc([N+](=O)[O-])n1)=N\NC(=O)c1ccccc1Cl	22*	-3%	-24%	27
O=S(=O)(c1ccccc1)N1CCC[C@@]2(CCN(Cc3cc(C(F)(F)F)cc(C(F)(F)F)c3)C2)C1	nt	-9%	nt	nt
O=C(Nc1ccc(N2CCCC2)cc1)c1ccccc1F	43*	21%	?	43*
CCOC(=O)c1cnc2c(C(F)(F)F)cccc2c1Nc1cccc(C(=O)OC)c1	nt	-27%	2%	nt
Cc1csc(NC(=O)C2CCCCN2S(=O)(=O)c2ccccc2)n1 (stereo not given)	13*	-13%	0%	26
